Values joined by “and” are separate entries in the source; they are usually repeats but may differ in a detail not shown here. Equal values may be shown once. Screen size: about 5,500 compounds; about 2,000 (36%) were called active. Not shown: some 18% with an inconclusive outcome. No stated cut-off is given here; in the data, active means normalized growth mostly below about 0.91 (no sharp cut-off); inconclusive means no clear call, values can overlap the other calls; inactive means mostly above about 0.92. The list shows a part of the results.
Assay: chemical genetic growth profiling, strain panel (AID 1159580);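 further: tested at 20 µM; growth read once vehicle control cultures reached saturation at 30 °C; 1 = growth at the plate median or of vehicle wells; lower values mean less growth of the strain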
Settings: S. cerevisiae deletion strains, growth OD

Measured: normalized growth

NC(=O)c1ncn([C@@H]2O[C@H](CO)[C@@H](O)[C@H]2O)n1
inactive: locus YAL013W, strain DEP1, hits give low values 1 | locus YAL021C, strain ccr4, hits give low values 1.02 | locus YAL026C, strain drs2, hits give low values 0.995 | locus YAL030W, strain snc1, hits give low values 0.998 | locus YBL061C, strain skt5, hits give low values 0.975 | locus YBR009C, strain hhf1, hits give low values 0.992 | locus YBR021W, strain FUR4, hits give low values 0.965 | locus YBR023C, strain chs3, hits give low values 0.981 | locus YBR171W, strain sec66, hits give low values 0.993 | locus YBR229C, strain ROT2, hits give low values 0.993 | locus YBR231C, strain swc5, hits give low values 0.997 | locus YBR279W, strain paf1, hits give low values 0.978 | locus YCL011C, strain gbp2, hits give low values 0.981 | locus YCL016C, strain dcc1, hits give low values 0.979 | locus YCL029C, strain bik1, hits give low values 0.981 | locus YCL061C, strain MRC1, hits give low values 0.983 | locus YCL069W, strain vba3, hits give low values 0.996 | locus YCR088W, strain abp1, hits give low values 0.994 | locus YDL005C, strain med2, hits give low values 0.982 | locus YDL035C, strain GPR1, hits give low values 1.02 | locus YDL040C, strain nat1, hits give low values 0.978 | locus YDL074C, strain BRE1, hits give low values 1.04 | locus YDL101C, strain DUN1, hits give low values 0.998 | locus YDL134C, strain PPH21, hits give low values 1 | locus YDL185W, strain tfp1, hits give low values 0.978 | locus YDL192W, strain arf1, hits give low values 0.98 | locus YDR001C, strain nth1, hits give low values 0.996 | locus YDR069C, strain doa4, hits give low values 0.989 | locus YDR101C, strain arx1, hits give low values 0.993 | locus YDR137W, strain rgp1, hits give low values 0.97 | locus YDR150W, strain NUM1, hits give low values 0.988 | locus YDR159W, strain sac3, hits give low values 0.978 | locus YDR162C, strain NBP2, hits give low values 0.968 | locus YDR195W, strain ref2 0.979 | locus YDR297W, strain sur2, hits give low values 0.99 | locus YDR318W, strain mcm21, hits give low values 0.995 | locus YDR334W, strain swr1, hits give low values 0.99 | locus YDR335W, strain msn5, hits give low values 0.991 | locus YDR388W, hits give low values 0.995 | locus YDR392W, strain spt3, hits give low values 0.995 | locus YDR502C, strain sam2, hits give low values 0.992 | locus YEL003W, strain gim4, hits give low values 0.999 | locus YEL037C, strain rad23, hits give low values 0.993 | locus YEL061C, strain CIN8 (second series), hits give low values 0.994 | locus YEL061C, strain CIN8, hits give low values 0.999 | locus YER015W, strain faa2, hits give low values 0.988 | locus YER016W, strain bim1, hits give low values 0.988 | locus YER110C, hits give low values 0.989 | locus YER111C, strain swi4, hits give low values 0.996 | locus YER155C, strain BEM2 (second series), hits give low values 0.989 | locus YER155C, strain BEM2, hits give low values 0.995 | locus YER167W, strain BCK2, hits give low values 1.01 | locus YFR010W, strain ubp6, hits give low values 0.999 | locus YGL078C, strain dbp3, hits give low values 0.985 | locus YGL086W, strain mad1, hits give low values 0.997 | locus YGL167C, strain pmr1, hits give low values 0.983 | locus YGL173C, strain kem1, hits give low values 0.974 | locus YGL227W, strain vid30, hits give low values 0.986 | locus YGL240W, strain doc1, hits give low values 0.984 | locus YGL248W, strain PDE1, hits give low values 0.996 | locus YGL253W, strain hxk2, hits give low values 0.982 | locus YGR078C, strain PAC10, hits give low values 1.02 | locus YGR135W, strain pre9, hits give low values 0.979 | locus YGR229C, strain SMI1, hits give low values 1.01 | locus YGR252W, strain gcn5, hits give low values 0.993 | locus YHR013C, strain ard1, hits give low values 0.953 | locus YHR027C, strain rpn1, hits give low values 0.974 | locus YHR030C, strain SLT2, hits give low values 0.999 and 0.988 | locus YHR079C, strain IRE1 (second series), hits give low values 1 | locus YHR079C, strain IRE1, hits give low values 0.98 | locus YHR094C, strain hxt1, hits give low values 0.981 | locus YHR129C, strain ARP1, hits give low values 1.01 | locus YHR142W, strain chs7, hits give low values 0.999 | locus YHR200W, strain rpn10, hits give low values 0.993 | locus YIL066C, strain RNR3, hits give low values 0.995 | locus YIL073C, strain SPO22, hits give low values 0.946 | locus YIL125W, strain kgd1, hits give low values 0.997 | locus YIR030C, strain dcg1, hits give low values 0.99 | locus YJL092W, strain hpr5, hits give low values 0.992 | locus YJL095W, strain BCK1 (second series), hits give low values 0.987 | locus YJL095W, strain BCK1, hits give low values 1.02 and 0.977 | locus YJL115W, strain asf1, hits give low values 0.994 | locus YJL129C, strain trk1, hits give low values 0.995 | locus YJL134W, strain LCB3, hits give low values 1 | locus YJL154C, strain vps35, hits give low values 1.01 | locus YJL164C, strain tpk1, hits give low values 0.978 | locus YJL166W, strain qcr8, hits give low values 0.988 | locus YJL168C, strain set2, hits give low values 1 | locus YJL187C, strain SWE1 (second series), hits give low values 0.983 | locus YJL187C, strain SWE1, hits give low values 0.986 | locus YJR043C, strain POL32, hits give low values 0.977 | locus YJR066W, strain TOR1, hits give low values 0.959
